The text below walks through data of PubChem BioAssay (NCATS).

Experiment [1] can be described thus: Cell Viability - SK-N-SH (AID 435; calls by dose curve;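 further: potency means the concentration at half of the fitted maximal effect; compound exposure lasted 40 h at 37 °C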). The following applies: SK-N-SH neuroblastoma cell viability qHTS. Summed up:
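Cells seeded at 1500 per well and incubated 5 hr at 37 °C. Compound added, then 40 hr at 37 °C. CellTiter-Glo added, 20 min at room temperature, luminescence read.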
(In general: Quantitative high-throughput screening tests each substance at several concentrations.)

The nature of experiment [2]: Cell Viability - Mesenchymal (AID 546).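 Further: cells exposed to compound for 40 hours before reading; 0% = DMSO only and -100% = 100 µM tamoxifen.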 Summed up: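 AC50 values reflect the drop in intracellular ATP in a human kidney mesenchymal line derived from normal glomeruli. Treatment lasts 40 hr at 37 °C in complete medium, and the signal comes from CellTiter-Glo luminescence.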
A short description of experiment [3]: Cell Viability - LYMP2-013 (AID 970).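 Further: cells exposed to compound for 24 h at 37 °C; 0% = DMSO only and full inhibition = tetraoctylammonium bromide control; nearly all actives have a fitted effect of over 55% in size.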 Put shortly:
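qHTS; 2500 lymphoblastoid cells/well; 5 hr 37 C settle; cpd 24 hr 37 C; CellTiter-Glo, 30 min RT; luminescence. AC50 = Hill fit.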

A short description of experiment [4]: Cell Viability - LYMP2-010 (AID 981). Further: on the % scale 0 is the no-effect control and ±100 the full control effect; nearly all actives have a fitted effect of over 55% in size. Summed up: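 Luminescent ATP signal (CellTiter-Glo) served as the viability read-out. Cells of the human lymphoblastoid line were treated with compound over a concentration range for 24 hours at 37 C, and AC50 values came from Hill-equation modeling.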
Experiment [5] can be described thus: Cell Viability - LYMP2-018 (AID 985).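 Further: compound exposure lasted 24 hr at 37 °C; plate controls were DMSO only for no effect and tetraoctylammonium bromide at 92 µM for full effect; nearly all actives have a fitted effect of over 50% in size.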 Summed up:
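Luminescent ATP signal (CellTiter-Glo, read after 30 min at room temperature) reports viable cells after 24 hr compound treatment at 37 C. Concentration-response data were fitted to the standard Hill equation for AC50.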

Experiment [6] can be described thus: Cell Viability - LYMP1-002 - Assay at 24 hr (AID 993). Further: on the % scale 0 is the no-effect control and ±100 the full control effect. Summed up:
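Cells plated 2500/well, 5 hr 37 C; compounds added, 24 hr 37 C; CellTiter-Glo added, 30 min RT; luminescence read. Tetraoctylammonium bromide positive control. Hill-equation AC50.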

Experiment [7] can be described thus: qHTS assay for small molecule antagonists of peroxisome proliferator-activated receptor delta signaling (AID 588535; active means well fitted inhibition curve with a large enough effect in the signal ratio, with a control signal flat, not every such curve was filed as active; the % refers to the signal ratio;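 on max response: cells co-treated with a PPAR-delta agonist as stimulator during compound exposure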). The settings on record: HEK293T PPARd-UAS-bla, beta-lactamase FRET ratio, 18 h; 460 nm channel. Put shortly:
(§1)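 HEK293T PPAR-delta-UAS-bla cells, 4000/well, 2% charcoal/dextran FBS; 5 h 37 C; cpd titration; 18 h 37 C; CCF4 2 h RT; FI 460/530 nm; Hill fit → IC50, efficacy.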

Experiment [8] has as its target Peroxisome proliferator-activated receptor delta (Homo sapiens) (UniProt Q03181). The experiment is described as above. Put shortly:
as §1

Experiment [9] concerns the target Peroxisome proliferator-activated receptor gamma (Homo sapiens) (UniProt P37231). Briefly: qHTS assay for small molecule agonists of peroxisome proliferator-activated receptor gamma signaling (AID 588536; active means well fitted curve in the direction sought with a large enough effect in the signal ratio, with a control signal flat, not every such curve was filed as active; the % refers to the signal ratio;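 further: 0% = DMSO basal wells and 100% = rosiglitazone at 2 µM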). Put shortly: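 PPAR-gamma-UAS-bla HEK293 cells in medium with 1% charcoal/dextran-treated FBS were exposed to compounds for 16 h at 37 C. Beta-lactamase activity was read with CCF4 substrate (405 nm excitation, 460/530 nm emission).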

The nature of experiment [10]: qHTS assay for small molecule activators of the p53 signaling pathway (AID 651743; active means well fitted activation curve with a large enough effect in the signal ratio, not every such curve was filed as active; the % refers to the signal ratio; further: % of control where 0% means no effect). The following applies: HCT-116 p53RE-bla, beta-lactamase FRET ratio, 16 h; activation: stronger effect = higher value. Summed up: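 Read-out is fluorescence intensity from the LiveBLAzer B/G FRET substrate, added for 2 hours at room temperature after HCT-116 p53RE-bla cells had been incubated with compounds for 16 hours at 37 C.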

Experiment [11] in a line: qHTS assay for environmental chemicals that activate the Aryl hydrocarbon Receptor (AhR) signaling pathway (AID 651777). Further: % of control where 0% means no effect; nearly all actives have a fitted effect of over 15% in size. The settings on record: 1A2-DRE human hepatoma cells, luciferase, 24 h; activation: stronger effect = higher value. Summed up:
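AhR activation is scored as a rise in luciferase from a stable DRE–CYP1A2 promoter construct in human hepatoma cells. Treatment lasts 24 hr at 37 C; detection uses One-Glo after 30 min at room temperature.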

Experiment [12] in a line: Cell Viability - LYMP2-007 (AID 979).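 Further: cells exposed to compound for 24 h before reading; 0% = DMSO only and the negative end = 92 µM tetraoctylammonium bromide; nearly all actives have a fitted effect of over 60% in size.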 Put shortly: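 Luminescent ATP signal (CellTiter-Glo) serves as the viability read-out after 24 hr compound treatment of lymphoblastoid cells in complete medium at 37 C. Concentration-response data were fitted to the Hill equation to give AC50 values.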
Experiment [13] addresses Bile acid receptor (Homo sapiens) (UniProt Q96RI1). Briefly: qHTS assay for small molecule antagonists of farnesoid X receptor signaling (AID 588526; calls by dose curve; further: on the % scale 0 is the no-effect control and ±100 the full control effect). Put shortly:
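Beta-lactamase reporter antagonist mode: HEK293T FXR-UAS-bla cells, titrated compound, CDCA stimulation, 16 h 37 C, CCF4 dye 2 h RT. Data normalized to CDCA 50 uM and DMSO; Hill-fit IC50.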

In experiment [14] the target is Retinoic acid receptor RXR-alpha (Homo sapiens) (UniProt P19793). Briefly: qHTS assay for small molecule agonists of retinoid X receptor alpha signaling (AID 588544; calls by dose curve;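 further: 0% = DMSO basal wells and 100% = reference agonist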).
Sequence of Retinoic acid receptor RXR-alpha (Homo sapiens) (P19793 whole entry, looked up): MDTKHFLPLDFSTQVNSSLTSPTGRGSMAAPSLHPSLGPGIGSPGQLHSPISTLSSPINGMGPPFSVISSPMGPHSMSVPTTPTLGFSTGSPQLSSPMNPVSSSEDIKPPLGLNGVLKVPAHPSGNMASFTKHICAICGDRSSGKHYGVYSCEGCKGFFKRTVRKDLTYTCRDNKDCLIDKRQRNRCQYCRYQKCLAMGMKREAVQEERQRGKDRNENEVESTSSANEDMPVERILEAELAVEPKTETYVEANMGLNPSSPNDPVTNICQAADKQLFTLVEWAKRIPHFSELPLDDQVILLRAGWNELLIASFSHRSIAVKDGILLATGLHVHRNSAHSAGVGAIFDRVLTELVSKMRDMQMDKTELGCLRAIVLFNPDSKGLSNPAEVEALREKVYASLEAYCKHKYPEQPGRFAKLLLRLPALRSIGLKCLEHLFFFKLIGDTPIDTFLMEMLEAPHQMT
Experiment [15] in a line: Cellular Toxicity (caspase-3) Mesangial (AID 660).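 Further: combined caspase 3 and 7 activity read by Caspase-Glo luminescence; cells exposed to compound for 16 h before the caspase read.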 Put shortly: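 Mesangial cells, 1000/well, 5 h settle at 37 °C; compound 16 h, 37 °C; Caspase-Glo 3/7 reagent 20 min RT; luminescence. Norm.: DMSO = 0%, tamoxifen 100 uM = 100%. AC50, Hill fit.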
Experiment [16] in a line: Cellular Toxicity (caspase-3) N2a (AID 665).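 Further: compound exposure lasted 16 h at 37 °C before readout.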 The settings on record: N2a cells, luminescence, normalized: DMSO 0%, 10 µM staurosporine 100%; at 92.2 µM (top of the series). Put shortly: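 N2a cells, 1500/well, 5 h settle at 37 °C; cpd 16 h, 37 °C; Caspase-Glo 3/7, 1 h RT; luminescence. Norm: DMSO = 0, 10 uM staurosporine = 100%. AC50, Hill fit.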
Experiment [17] in a line: MultiTox-Fluor Cytotoxicity Assay - LYMP1-001 - Live Cells (AID 947).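 Further: 0% = DMSO only and full inhibition = tetraoctylammonium bromide control.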
The nature of experiment [18]: MultiTox-Fluor Cytotoxicity Assay - LYMP1-002 - Live Cells (AID 955). Further: on the % scale 0 is the no-effect control and ±100 the full control effect. Put shortly:
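Read-out is live-cell protease activity (cell-permeant GF-AFC substrate, fluorescence Ex/Em=405/510), where a decrease indicates acute toxicity. Human lymphoblastoid cells were treated 16 hours at 37 C in a concentration series, and AC50 values came from standard Hill modelling.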

Experiment [19] has as its target Peroxisome proliferator-activated receptor gamma (Homo sapiens) (UniProt P37231). Briefly: qHTS assay for small molecule antagonists of peroxisome proliferator-activated receptor gamma signaling (AID 588537; active means well fitted inhibition curve with a large enough effect in the signal ratio, with a control signal flat, not every such curve was filed as active; the % refers to the signal ratio;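 further: reporter cells co-stimulated with 50 nM rosiglitazone agonist during compound treatment; % of control where 0% means no effect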). Summed up:
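Antagonist mode, beta-lactamase reporter in HEK293; charcoal/dextran FBS 1%; 3000 cells/well, 37 C 6-6.5 h; cpd titration + rosiglitazone 50 nM final, 16 h 37 C; CCF4, 2 h RT; 460/530 nm; Hill fit → IC50, efficacy.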

Where “and” joins values, the source holds several entries; their conditions need not be identical. Equal values may be shown once. Records with an inconclusive call do not appear. Calls of active or inactive are those of the source. Unless noted, the call rests on the fitted dose curve; in most records, active means well fitted curve in the direction sought with a large enough effect; inconclusive means small, poorly fitted or top-dose-only effect, or another doubt; inactive means no such curve, though single readings can be large; an effect the other way counts as inactive or inconclusive.

Sequence of Peroxisome proliferator-activated receptor gamma (Homo sapiens) (P37231 whole entry, looked up): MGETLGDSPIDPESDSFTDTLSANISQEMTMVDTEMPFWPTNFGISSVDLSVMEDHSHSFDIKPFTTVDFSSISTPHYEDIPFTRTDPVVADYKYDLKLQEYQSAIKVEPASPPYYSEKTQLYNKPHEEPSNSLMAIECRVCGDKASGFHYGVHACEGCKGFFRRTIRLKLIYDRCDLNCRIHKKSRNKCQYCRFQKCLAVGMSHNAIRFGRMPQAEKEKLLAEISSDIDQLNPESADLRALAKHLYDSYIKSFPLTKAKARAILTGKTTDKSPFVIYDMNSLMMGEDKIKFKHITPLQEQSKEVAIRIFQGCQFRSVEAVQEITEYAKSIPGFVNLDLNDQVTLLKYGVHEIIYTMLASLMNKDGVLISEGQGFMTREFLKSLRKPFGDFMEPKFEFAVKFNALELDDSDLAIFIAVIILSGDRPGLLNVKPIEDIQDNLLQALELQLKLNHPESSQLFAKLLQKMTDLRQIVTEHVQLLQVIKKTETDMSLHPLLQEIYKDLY
Sequence of Bile acid receptor (Homo sapiens) (Q96RI1 whole entry, looked up): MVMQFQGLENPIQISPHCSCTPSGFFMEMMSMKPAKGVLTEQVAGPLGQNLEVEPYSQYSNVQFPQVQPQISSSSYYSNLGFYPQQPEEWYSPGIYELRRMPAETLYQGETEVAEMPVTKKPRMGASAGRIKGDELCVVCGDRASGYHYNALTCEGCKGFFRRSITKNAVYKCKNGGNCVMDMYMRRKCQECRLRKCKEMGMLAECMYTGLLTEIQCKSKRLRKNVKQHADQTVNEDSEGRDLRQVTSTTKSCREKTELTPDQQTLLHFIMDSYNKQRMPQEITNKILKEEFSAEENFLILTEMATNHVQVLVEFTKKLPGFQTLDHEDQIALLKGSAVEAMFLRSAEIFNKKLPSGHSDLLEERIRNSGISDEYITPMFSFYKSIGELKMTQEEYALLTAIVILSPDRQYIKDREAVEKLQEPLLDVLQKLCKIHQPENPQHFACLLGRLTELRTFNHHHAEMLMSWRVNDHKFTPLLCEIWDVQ
Sequence of Peroxisome proliferator-activated receptor delta (Homo sapiens) (Q03181 whole entry, looked up): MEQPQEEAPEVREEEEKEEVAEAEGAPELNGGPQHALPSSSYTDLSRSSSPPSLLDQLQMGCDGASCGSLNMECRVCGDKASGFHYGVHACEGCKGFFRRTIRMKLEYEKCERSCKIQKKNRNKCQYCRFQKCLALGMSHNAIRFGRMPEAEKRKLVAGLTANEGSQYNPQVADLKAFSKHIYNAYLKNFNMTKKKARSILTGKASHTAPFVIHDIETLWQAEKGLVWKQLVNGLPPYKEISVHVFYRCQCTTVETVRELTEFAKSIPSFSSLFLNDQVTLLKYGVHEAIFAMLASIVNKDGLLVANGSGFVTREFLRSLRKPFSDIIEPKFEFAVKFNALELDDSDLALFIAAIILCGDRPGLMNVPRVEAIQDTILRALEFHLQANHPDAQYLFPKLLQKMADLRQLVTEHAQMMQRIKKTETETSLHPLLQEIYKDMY

For `Clc1nc(Cl)nc(Cl)n1`, the Potency in experiment [1] is > 92 µM (inactive). The outcome in experiment [2] and in experiment [9] was inactive. The Potency entry in experiment [3], in [4], in experiment [5], in experiment [6] and in experiment [8] was “inactive” throughout. Besides, the max response in [7] was -3.59% and 8.32%. The activation in [10] is -4.73% (inactive) and -1.27% (inactive); in experiment [11], 1.36% (inactive) and 0.55% (inactive).
For `c1ccc2c(c1)CCCC2`, the result in experiment [2], in experiment [13] and in [9] was inactive. The Potency result in experiment [3], in experiment [12], in [5] and in experiment [14] was “inactive” each time.
In the case of `ClC(Cl)(Cl)c1ccccc1`, the result in experiment [2], in experiment [15], in [18] and in experiment [13] was inactive. The caspase-3 activation in [16] was -0.73% (inactive) and -1.88% (inactive). The Potency entry in experiment [17], in experiment [12], in experiment [5], in experiment [6], in experiment [8] and in experiment [14] was “inactive” throughout. Further, the max response in experiment [7] was 32% and 10.5%. Further, the activation in [10] is -3.47% (inactive) and -2.04% (inactive).
Take `S=C=Nc1cccc2ccccc12`: the Potency in [1] is > 92 µM (inactive). In addition, the compound was classed as inactive in experiment [2], in experiment [15], in experiment [18] and in experiment [13]. For the same compound, the Potency result in experiment [17], in [3], in experiment [12], in experiment [5], in [6] and in [8] was “inactive” in each case. Also, the max response in experiment [7] was -3.26%.
With `Oc1ccc(Cl)cc1Cl`, the Potency in experiment [1] is > 92 µM (inactive). Moreover, the caspase-3 activation in experiment [16] was -0.627% (inactive). The compound was called inactive in experiment [18], in experiment [13] and in experiment [9]. The Potency entry in experiment [3], in [5], in experiment [8], in experiment [19] and in experiment [14] was “inactive” in each case. In addition, the max response in experiment [7] was found to be 0.988%. Also, the activation in [11] was 0.13% (inactive) and 0.875% (inactive).
In the case of `CCCC(=O)Cl`, the compound was called inactive in experiment [2] and in experiment [13]. Besides, the caspase-3 activation in [16] is 4.05% (inactive). The Potency result in experiment [17] and in experiment [19] was “inactive” throughout. Also, the activation in experiment [10] is -0.024% (inactive); in [11], -2.02% (inactive).
On to `[O-][Br+2]([O-])O`, for which, in experiment [1], the Potency was > 92 µM (inactive). Moreover, the compound was classed as inactive in experiment [2] and in experiment [15]. Moreover, the caspase-3 activation in [16] is -9.36% (inactive) and -10.4% (inactive). The Potency result in experiment [3], in experiment [5] and in [19] was “inactive” throughout. For the same compound, the activation was -0.499% (inactive) and 0.319% (inactive) in [10]; 0.946% (inactive) and -0.602% (inactive) in experiment [11].
On to `CC(O)CCl` (stereo not given), for which the compound was called inactive in experiment [2], in [15], in experiment [18] and in experiment [13]. For the same compound, the caspase-3 activation in experiment [16] is 3.17% (inactive). Moreover, the Potency entry in experiment [3], in experiment [5], in experiment [6], in experiment [8], in [19] and in experiment [14] was “inactive” throughout. Besides, the max response in [7] is -27.3% and -9.22%. The activation in [11] is 0.217% (inactive) and 1.37% (inactive).
Consider `Clc1nc(Cl)nc(Nc2ccccc2Cl)n1`, for which the Potency in experiment [1] is > 92 µM (inactive). Besides, the result in experiment [15] and in experiment [9] was inactive. Moreover, the caspase-3 activation in experiment [16] was 0.587% (inactive). Moreover, the Potency entry in experiment [19] and in experiment [14] was “inactive” in each case.
For `c1ccc(-c2ccccc2)cc1`, in [1], the Potency was > 92 µM (inactive). The compound was called inactive in experiment [2], in experiment [18], in experiment [13] and in experiment [9]. The caspase-3 activation in [16] is -1.9% (inactive). The Potency entry in experiment [3], in experiment [4], in [8] and in [19] was “inactive” each time. The max response in experiment [7] is -1.97% and 13.4%. Further, the activation is 2.71% (inactive) and -2.97% (inactive) in experiment [10]; -0.623% (inactive) and 2.83% (inactive) in experiment [11].
On to `C=CC(=O)OCC`, for which the Potency in experiment [1] is > 92 µM (inactive). For the same compound, the call in [2], in experiment [15], in experiment [18], in experiment [13] and in experiment [9] was inactive. For the same compound, the caspase-3 activation in [16] is -1.92% (inactive). Also, the Potency result in experiment [17], in [3], in experiment [12], in experiment [4], in [5] and in experiment [8] was “inactive” each time. The Potency entry in experiment [19] and in experiment [14] was “inactive” throughout. In experiment [7], the max response is 26.1%. Moreover, the activation in experiment [11] was -0.74% (inactive).
As to `Cc1ccccc1N`, the compound was called inactive in experiment [2] and in experiment [18]. Further, the caspase-3 activation in experiment [16] is -5.28% (inactive) and -1.86% (inactive). Also, the Potency entry in experiment [17], in experiment [12], in experiment [4], in experiment [8] and in experiment [14] was “inactive” throughout. Further, in experiment [7], the max response is 7.62%. For the same compound, the activation in experiment [10] was -1.62% (inactive) and -3.19% (inactive).
